Screening results: PubChem BioAssay, NMMLSC
Compounds with a hit are over-represented: about 1.2% of the library has one in this group of screens.
RGS4-Gao reg: human RGS4-Galphao interaction regulation; hit rate 0.33% among 220,000; binding response (% of control), % at 10 µM; AID 1415; Multiplexed bead flow cytometry, RGS4-Galphao binding; actives lie on both sides; P09471; in the data active means binding response below about 49% or above about 150%; inactive means in between;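 further: fluorescent Galphao activated with aluminum fluoride binding bead-coupled RGS4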
Target sequence (P09471 whole entry, looked up): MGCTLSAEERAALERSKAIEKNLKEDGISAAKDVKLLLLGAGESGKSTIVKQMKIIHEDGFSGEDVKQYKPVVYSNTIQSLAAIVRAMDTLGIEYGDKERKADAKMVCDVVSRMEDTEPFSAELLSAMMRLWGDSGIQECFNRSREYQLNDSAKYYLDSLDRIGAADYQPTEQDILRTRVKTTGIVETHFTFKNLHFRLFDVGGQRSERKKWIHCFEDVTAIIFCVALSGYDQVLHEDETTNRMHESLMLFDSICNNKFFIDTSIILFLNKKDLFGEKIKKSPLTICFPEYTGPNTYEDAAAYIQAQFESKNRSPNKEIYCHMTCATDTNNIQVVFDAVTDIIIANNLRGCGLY
GSH fluor: compound fluoresces at 488/530 nm on GSH beads; fluorescence (KMESF) at 10 µM; hit rate 0.25% among 190,000; GSH beads flow cytometry, compound fluorescence 488/530 nm; stronger effect = higher value; AID 1776; in the data active means fluorescence above about 89;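 further: glutathione beads carrying GST-tagged Bcl family fusion proteins plus one bare bead set; values are compound well signal with DMSO vehicle wells as background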
RGS7-Gao reg: modulates binding of RGS7 to human Galphao; binding response (% of control), % at 10 µM; Multiplexed bead flow cytometry; actives lie on both sides; hit rate 0.35% among 220,000; P09471; in the data active means binding response below about 49% or above about 150%; inconclusive means no clear call, values can overlap the other calls; inactive means in between;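 further: fluorescent Galphao held in activated GDP-AlF4 state binding bead-coupled RGS7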
Avidin bead fluor: avidin bead compound fluorescence profile; Avidin beads, compound fluorescence 488/530 nm, flow cytometry; stronger effect = higher value; fluorescence (KMESF) at 10 µM; hit rate 0.38% among 220,000; in the data active means fluorescence above about 47
RGS16-Gao HTS: regulators of human RGS16-Galphao interaction; AID 1441; bead-based flow cytometry RGS16-Galphao binding, fluorescence; actives lie on both sides; O15492+P09471; binding response (% of control), % at 10 µM; hit rate 0.38% among 220,000;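 further: Galphao activated by GDP with aluminum fluoride before binding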
RGS8-Gao reg: human RGS8-Galphao interaction regulation. multiplexed bead flow cytometry, RGS8-Galphao binding; actives lie on both sides. hit rate 0.34% among 220,000. response (percent of control binding), % at 10 µM; in the data active means response below about 60% or above about 140%; inactive means in between;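 further: Galphao activated as the GDP aluminium fluoride complex binding bead-coupled RGS8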
RGS-Gao: RGS4-Galphao interaction regulator (human). RGS4–Galpha-o binding response, % at 10 µM. shares compounds with RGS16-Gao HTS. multiplexed bead flow cytometry, RGS–Galpha-o binding. hit rate 99% among 1,600;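 further: fluorescently labeled Galpha-o bound to GDP with aluminium fluoride binding biotinylated RGS beads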
Avidin counter: biotin-avidin bead binding disruption counter-screen | shares compounds with RGS16-Gao HTS | streptavidin beads, fluorescein-biotin binding, flow cytometry | inhibition, % at 10 µM | 1,700 tested, under 10 active | AID 1783;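 active means inhibition above 50%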;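 further: median green fluorescence of gated singlet beads compared with DMSO control wells; 0% = DMSO wells and 100% = complete loss of bead fluorescence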
RGS8-Gao single: confirmation of regulators of human RGS8-Galphao interaction; hit rate 3% among 1,700; bead-based flow cytometry RGS8-Galphao binding, fluorescence; actives lie on both sides; shares compounds with RGS16-Gao HTS; binding response (% of control), % at 10 µM; in the data active means binding response below about 72% or above about 130%; inactive means in between;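 further: Galphao activated as GDP AlF4 complex before binding bead RGS8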
RGS7-Gao single: RGS7-Galphao interaction regulation, single point confirmation; shares compounds with RGS16-Gao HTS; bead-based flow cytometry RGS7-Galphao binding; actives lie on both sides; response (percent of control binding), % at 10 µM; AID 1837; hit rate 7.8% among 1,700; in the data active means response below about 75% or above about 130%; inactive means in between;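 further: fluorescent Galphao activated with GDP and aluminum fluoride binding bead-coupled RGS7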
RGS16-Gao conf: RGS16-Galphao interaction regulation, single point confirmation. shares compounds with RGS16-Gao HTS. bead-based flow cytometry, RGS16-Galphao binding; actives lie on both sides. response (% of control binding), % at 10 µM. hit rate 4% among 1,700. AID 1838; in the data active means response below about 74% or above about 130%; inactive means in between;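 further: Galphao activated as the GDP aluminium fluoride complex binding bead-coupled RGS16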
RGS4-Gao single: confirmation of regulators of human RGS4-Galphao interaction. shares compounds with RGS16-Gao HTS. RGS4-Galphao binding, multiplexed bead flow cytometry; actives lie on both sides. binding response (% of control), % at 10 µM. hit rate 4% among 1,700. AID 1840; in the data active means binding response below about 74% or above about 130%; inactive means in between
RGS19-Gao single: confirmation of regulators of human RGS19-Galphao interaction | shares compounds with RGS16-Gao HTS | bead-based flow cytometry RGS19-Galphao binding; actives lie on both sides | response (percent of control binding), % at 10 µM | hit rate 5% among 1,700; in the data active means response below about 50% or above about 160%; inactive means in between;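 further: 100% = no compound control and 0% = blank background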
An asterisk follows results filed as active; i = inactive; ? = inconclusive; . = no result shown; [ ] = another dose, or the depositor's remark. Unless noted, how the calls were made is not given here.

SMILES	RGS4-Gao reg	GSH fluor	RGS7-Gao reg	Avidin bead fluor	RGS16-Gao HTS	RGS8-Gao reg	Avidin counter	RGS8-Gao single	RGS7-Gao single	RGS16-Gao conf	RGS4-Gao single	RGS19-Gao single	others
CCCn1c(SCC(=O)Nc2ccccc2Oc2ccccc2)n[nH]c1=O	78	42	84	1	-28*	83	1	103	102	100	100	112	RGS-Gao=78*
Cc1ccc(/C=N/NC(=O)c2ccc3nc[nH]c3c2)o1	156*[activator]	.	?	128*	92	95	3	98	90	98	96	78
O=C(NCCCN1CCN(c2ccc(F)cc2)CC1)c1cccc(N2CCCC2=O)c1	92	16	89	23	89	98	.	.	.	.	.	.
COc1ccc(C2Oc3ccccc3N2C(C)=O)cc1 (configuration not stated)	102	15	101	16	100	102	.	.	.	.	.	.
CC(CCOC1=NS(=O)(=O)c2ccccc21)NC(=O)C(=O)Nc1ccccc1 (configuration not stated)	23*	.	?	0	42	61	2	131*[activator]	556*[activator]	286*[activator]	466*[activator]	211*[activator]
O=C(Cn1nc(-c2ccccc2)ccc1=O)Nc1cccc(NC(=O)c2ccccn2)c1	100	15	98	21	95	96	.	.	.	.	.	.
CC(C)c1ccccc1NC(=S)N(C)C	-47*	.	?	-3	-25*	10*	0	102	101	102	102	96
O=C(Nc1ccc(Cl)c(-c2nc3ccccc3[nH]2)c1)c1ccc2c(c1)OCO2	107	9	103	6	215*[activator]	136	0	106	106	108	104	100	RGS-Gao=107*
CCNC(=S)N(Cc1ccc(OC)cc1)C1CC(=O)N(c2ccc(OCC)cc2)C1=O (configuration not stated)	.	18	.	.	.	.	0	102	108	107	103	99
CCN1C(=O)C2(SC(NC(C)=O)=NN2C(C)=O)c2cc(C)cc(C)c21 (configuration not stated)	75	5	77	6	8	76	.	.	.	.	.	.
O=C(O)CSc1ncnc2sc(-c3ccccc3)cc12	96	17	94	8	98	97	.	.	.	.	.	.
O=C(CSc1nc2ccccc2[nH]1)Nc1ccc(F)c(F)c1	.	44	.	.	.	.	0	105	98	104	105	95
O=C(O)C1CCCN1S(=O)(=O)c1ccc2[nH]c(=O)c(=O)[nH]c2c1 (configuration not stated)	158*[activator]	33	144	22	161	133	1	102	102	100	102	79
CC(C)c1cccc(C(C)C)c1OCCCCN1CCCC1	.	35	.	.	.	.	1	99	96	99	96	134
O=C(COC(=O)CCNS(=O)(=O)c1cccc(C(F)(F)F)c1)NC(=O)NC1CCCCC1	100	12	100	11	89	96	.	.	.	.	.	.
c1ccc(N(c2ccccc2)c2nc(-n3ccnc3)nc(-n3ccnc3)n2)cc1	.	43	.	.	.	.	0	101	101	102	101	113
C=CCN=C(NC#N)SCC(=O)NC(C)(C)C	-28*	13	45*	5	i	61	1	102	100	106	98	105
